Assay outcomes deposited in PubChem by several laboratories.
MLL AF4-AF9 inh: inhibitors of AF4 peptide binding to AF9, primary screen, biochemical, AlphaScreen, biotin-AF4 peptide, FLAG-AF9, single point. 350,000 compounds, 0.47% hits. inhibition, % at 10 µM;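 active means every replicate reaching a set inhibition limit, whatever the replicate mean, cut at about 25% in these data; inconclusive means mean inhibition reaches that limit but some replicates miss it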
Target sequence (P42568 whole entry, looked up): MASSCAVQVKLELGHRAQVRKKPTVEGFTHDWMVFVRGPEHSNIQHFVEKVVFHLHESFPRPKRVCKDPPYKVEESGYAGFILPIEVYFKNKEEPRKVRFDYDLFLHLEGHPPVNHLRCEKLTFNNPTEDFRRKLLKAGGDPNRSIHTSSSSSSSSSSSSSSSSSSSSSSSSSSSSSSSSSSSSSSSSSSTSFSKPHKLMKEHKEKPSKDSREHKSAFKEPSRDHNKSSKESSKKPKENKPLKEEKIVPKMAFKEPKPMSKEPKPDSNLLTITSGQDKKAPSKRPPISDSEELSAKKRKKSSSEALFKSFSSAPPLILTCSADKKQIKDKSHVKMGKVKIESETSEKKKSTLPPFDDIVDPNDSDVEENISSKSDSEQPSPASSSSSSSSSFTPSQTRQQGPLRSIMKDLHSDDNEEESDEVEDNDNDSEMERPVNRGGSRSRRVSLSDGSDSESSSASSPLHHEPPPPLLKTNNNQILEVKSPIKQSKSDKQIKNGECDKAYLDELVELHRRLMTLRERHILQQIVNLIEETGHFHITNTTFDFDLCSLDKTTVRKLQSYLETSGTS
esBAF inh: Bmi1 luciferase reporter increase in mESCs, primary screen, esBAF inhibitor project, mouse ES cells, Bmi1 luciferase knock-in, single point; 24 h; 100% = twice the neutral-well signal; reporter increase, % at 12.5 µM; 350,000 compounds, 2% hits; in the data active means activation above about 40%; inconclusive means no clear call, values can overlap the other calls;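 further: a rise in the Bmi1 reporter signal indicates esBAF inhibition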
MITF act: activators of MITF-driven TRPM1 promoter reporter, primary screen, cell-based, SK-MEL-5, luciferase, single point; SK-MEL-5 TRPM1-promoter luciferase, 24 h; % of positive control, neutral wells = 0; activation, % at 12.5 µM; 300,000 compounds, 0.75% hits;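 active means mean activation of at least 80% with every replicate also reaching 80%; inconclusive means mean reaches 80% but some replicate falls short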
SMARCA2 act: SMARCA2 (BRM) function activators, primary screen, cell-based, luminescence, high throughput; MG213 cells, MMTV-luciferase reporter, dexamethasone, overnight; activation, % at 9.1 µM; 370,000 compounds, 1% hits; AID 652017, 2013; in the data active means activation above about 7.8%
Wnt act: Wnt/beta-catenin pathway activators, primary screen, cell-based, plate reader, single point. Wnt/beta-catenin reporter cell assay, activator. activation, % at 9.35 µM. 300,000 compounds, 1.2% hits; in the data active means activation above about 30%, passing the limit was not always enough; inconclusive means no clear call, values can overlap the other calls
FGF22 binding: binders of human FGF22 protein, primary screen, FGF22 synaptogenesis inhibitor project, biophysical, thermal shift, single point; Fibroblast growth factor 22 (Homo sapiens), Q9HCT0; recombinant FGF22 thermal shift, SYPRO orange fluorescence; percent of sucrose octasulfate shift, DMSO zero; activity (Tm shift, normalised), % at 9.99 µM; 340,000 compounds, 1.5% hits;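 active means mean Tm shift, scaled 0 neutral to 100 positive control, at about 1.3% or above, every replicate too, limit read from the data; inconclusive means no clear call, values can overlap the other calls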
Target sequence (Q9HCT0 whole entry, looked up): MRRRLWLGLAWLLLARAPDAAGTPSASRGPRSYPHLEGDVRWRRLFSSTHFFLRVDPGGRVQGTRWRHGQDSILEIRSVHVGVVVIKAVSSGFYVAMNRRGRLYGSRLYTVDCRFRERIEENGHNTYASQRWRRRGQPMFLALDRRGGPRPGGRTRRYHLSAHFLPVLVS
Of the large screens only hits and unclear results are named; the others gave an inactive call. Compounds with a hit are over-represented: about 4.3% of the library has one in this group of screens.

C[C@@H]1CN([C@@H](C)CO)C(=O)c2cccc(NC(=O)C3CCCCC3)c2O[C@H]1CN(C)Cc1ccc(C(=O)O)cc1	none (no result: MITF act, SMARCA2 act, Wnt act)
CC1(C)CC(=O)C2=C(C1)NC1=C(C(=O)c3ccccc31)C2c1cccnc1 (stereo unspecified)	FGF22 binding 43.9 (no result: esBAF inh)
CC(N=C1CC(C)(C)CC(=O)/C1=C(/O)CCCN1C(=O)c2ccccc2C1=O)C(=O)O (stereo unspecified)	FGF22 binding 42.9 (no result: esBAF inh)
Cc1cc(CNC(=O)c2cc(COc3ccc(F)c(F)c3)on2)nn1C	esBAF inh 65.3, MITF act 86.4
CCOc1ccc(-c2cc(C(=O)Nc3ccc(F)cc3)[nH]n2)c(C)c1	esBAF inh 65.1 (no result: MITF act)
Cn1cc(C=C2C(=O)OC3(CCCCC3)OC2=O)c2ccccc21	MLL AF4-AF9 inh 25.7 (no result: esBAF inh, MITF act)
O=C(CSc1nnc(-c2ccccc2O)n1-c1ccccc1)Nc1cccc(C(=O)O)c1	FGF22 binding 43 (no result: Wnt act)
CC1=CC(C)(C)N=C(Nc2ccc(C)cc2)S1	esBAF inh 46 (no result: MLL AF4-AF9 inh, FGF22 binding)
COCC#Cc1ccc2c(c1)O[C@H](CN(C)S(=O)(=O)c1ccc(OC)cc1)[C@@H](C)CN([C@@H](C)CO)S2(=O)=O	none (no result: MLL AF4-AF9 inh, MITF act, SMARCA2 act, Wnt act, FGF22 binding)
COc1ccc(NC(=O)N(C)C[C@H]2Oc3ccc(NC(=O)Nc4ccc5c(c4)OCO5)cc3C(=O)N([C@@H](C)CO)C[C@@H]2C)cc1	none (no result: MITF act, SMARCA2 act, Wnt act)
Cc1ccc(NC(=O)CNC(=O)c2ccc(Oc3ccccc3)cc2)nc1	none
COc1ccc(NC(=O)Nc2ccc3c(c2)[C@H]2C[C@H](CC(=O)N4CCN(C)CC4)O[C@H](CO)[C@H]2O3)cc1	none (no result: MITF act, SMARCA2 act, Wnt act)
Cc1onc(-c2ccccc2Cl)c1C(=O)NCC1CCCO1 (stereo unspecified)	none (no result: MLL AF4-AF9 inh, Wnt act, FGF22 binding)
O=C1c2ccccc2C(=O)N1CCOc1ccccc1Cl	esBAF inh inconclusive, MITF act 86
O=C(C1CCCC1)N1CC(=O)N2[C@H](CO)[C@H](c3ccc(C#CC4CCCC4)cc3)[C@H]2C1	none (no result: esBAF inh, MITF act, SMARCA2 act, Wnt act, FGF22 binding)
COCCNC(=O)c1ccc2c3n(nc2c1)-c1ccccc1CO3	esBAF inh 53
Cc1cccc(OCCNc2ccc(C(F)(F)F)cc2[N+](=O)[O-])c1	MITF act 90 (no result: MLL AF4-AF9 inh, esBAF inh, Wnt act, FGF22 binding)
CC(=O)c1ccc(NC(=O)N2CCc3ccccc3C2)cc1	none (no result: esBAF inh)
Cc1ccc(S(=O)(=O)Oc2ccc(N3C(=O)C4C5CCC(C5)C4C3=O)cc2)cc1 (stereo unspecified)	none (no result: esBAF inh)
CN(C)S(=O)(=O)Oc1cccc(C(=O)Nc2ccc(Cl)c(Cl)c2)c1	esBAF inh 72 (no result: MLL AF4-AF9 inh, Wnt act, FGF22 binding)
Cc1nc(-c2cccc(NC(=O)Cc3ccccc3)c2)cs1	FGF22 binding 43 (no result: esBAF inh)
CN1CCc2c(sc3nc(SCC(=O)NCc4ccco4)n(-c4ccccc4)c(=O)c23)C1	esBAF inh 70
Cc1cnc(C(=O)N(c2ccc(N3CCOCC3)cc2)C2C(=O)Nc3ccccc3N=C2c2ccc3c(c2)OCO3)cn1 (stereo unspecified)	none (no result: MITF act)
CCOC(=O)COc1ccc(Oc2nc(C)cc(OC)n2)nn1	SMARCA2 act 7.8 (no result: MLL AF4-AF9 inh, FGF22 binding)
Cc1cccc(CC(C)NC(=O)c2cc(COc3ccc(F)cc3F)on2)n1 (stereo unspecified)	esBAF inh 42.5
Cc1cccc(CC(C)NC(=O)c2cc(COc3ccc(C)c(C)c3)on2)n1 (stereo unspecified)	none (no result: esBAF inh)
Cc1noc(C)c1S(=O)(=O)N(C)C[C@H]1OCCCC[C@H](C)Oc2ccc(NC(=O)NC(C)C)cc2C(=O)N([C@@H](C)CO)C[C@@H]1C	none (no result: MITF act, SMARCA2 act, Wnt act)
O=C(Nc1ccccc1Cl)c1csc(-c2cccnc2)n1	esBAF inh 59.5
COc1ccc2oc3ccc(OC)cc3c(=O)c2c1	esBAF inh 98.4 (no result: MLL AF4-AF9 inh, MITF act, Wnt act, FGF22 binding)
CCOC(=O)CC1=NN(c2ccccc2)C(=O)C1=c1sc(=C2SC(C)=C(C)N2CC)c(=O)n1CC	MLL AF4-AF9 inh 40 (no result: esBAF inh)
Cc1cc(C(=O)CSc2ncccn2)c(C)n1-c1cccc(F)c1	Wnt act 82.5 (no result: MLL AF4-AF9 inh, esBAF inh, FGF22 binding)
O=C1CC(c2ccc(O)c(O)c2)Oc2cc(O)cc(O)c21 (stereo unspecified)	none
CS(=O)(=O)N1CCN(C(=O)Nc2ccccc2)CC1	FGF22 binding 43 (no result: Wnt act)
Cc1ccc(/C=N/NC(=O)c2cc(C3CC3)nc3ccccc23)o1	FGF22 binding 43
Clc1cccc(-c2nc3ccc(Br)cn3c2Cc2ccsc2)c1	esBAF inh 43 (no result: MITF act)
Cc1noc(C)c1NC(=O)Nc1ccc2c(c1)CC(=O)N([C@H](C)CO)C[C@@H](C)[C@H](CN(C)C(=O)Nc1ccc(F)cc1)O2	none (no result: MITF act, SMARCA2 act, Wnt act)
CC(C)C#Cc1ccc2c(c1)O[C@@H](CN(C)C(=O)c1cccc(F)c1)[C@H](C)CN([C@@H](C)CO)S2(=O)=O	none (no result: MITF act, SMARCA2 act, Wnt act)
CCN(CC)S(=O)(=O)c1cccc(C(=O)N/N=C(\C)c2cccs2)c1	esBAF inh inconclusive, MITF act 101
CN1c2ccc(-c3cccc(F)c3)cc2[C@@H]2[C@@H](CCN2C(=O)c2ccncc2)[C@@H]1CO	none (no result: MLL AF4-AF9 inh, MITF act, SMARCA2 act, Wnt act, FGF22 binding)
CC1CCN(c2nc3ccc(C(=O)O)cc3s2)CC1	none (no result: MLL AF4-AF9 inh, Wnt act, FGF22 binding)
O=C(Nc1ccccc1)N(O)c1ccc(Cl)cc1	esBAF inh 68.4 (no result: MLL AF4-AF9 inh, Wnt act, FGF22 binding)
COc1ccc(-c2nc3ccccc3s2)cc1	none (no result: esBAF inh)
COc1cccc(NC(=O)N[C@H]2CC[C@H](CC(=O)N3CCCCC3)O[C@@H]2CO)c1	none (no result: MITF act, SMARCA2 act, Wnt act)
COc1ccccc1-c1cn(CC[C@H]2CC[C@H](NC(=O)C3CCOCC3)[C@H](CO)O2)nn1	none (no result: MITF act, SMARCA2 act, Wnt act)
O=C(c1cc(C(=O)N2CCOCC2)c2nc3ccccc3n2c1)c1cc(Cl)cc(Cl)c1O	MLL AF4-AF9 inh 27.3
O=C(CCCc1ccccc1)NC1CCSC1=O (stereo unspecified)	none (no result: FGF22 binding)
CSc1ccccc1C(=O)Nc1ccc2c(c1)CCC2	esBAF inh inconclusive, Wnt act 30
Cc1ccc(NC(=O)N2CCc3ccccc32)cc1C	none (no result: esBAF inh)
CC(C)OC(=O)n1c(=S)oc2ccccc21	none (no result: MLL AF4-AF9 inh, Wnt act, FGF22 binding)
COc1cc(/C=N/Nc2ccc(C(=O)O)cc2)ccc1O	none (no result: esBAF inh)
Cc1cccc(NC(=O)CNC(=O)[C@@H](Cc2ccccc2)NC(=O)[C@H]2O[C@@H](n3ccc(=O)[nH]c3=O)[C@H](O)[C@@H]2O)c1C	none (no result: MLL AF4-AF9 inh, esBAF inh, MITF act)
COc1ccc(NC(=O)Nc2ccc3c(c2)C(=O)N([C@H](C)CO)C[C@H](C)[C@H](CN(C)S(=O)(=O)c2ccccc2)OCCCC[C@H](C)O3)cc1	none (no result: MITF act, SMARCA2 act, Wnt act)
COCCNC(=O)/C(C#N)=C/c1cc(C)n(-c2ccc(C)cc2)c1C	none (no result: esBAF inh)
O=C(/C=C/c1ccc([N+](=O)[O-])cc1)OCc1cnc(-c2ccccc2)o1	FGF22 binding 44 (no result: esBAF inh)
COc1ccc(/C=C/CN2CCN(Cc3cccc(OC)c3)C(CCO)C2)cc1 (stereo unspecified)	none (no result: esBAF inh)
COc1cccc(C(=O)Nc2cccc(NC(=O)c3ccccc3Cl)c2)c1	none (no result: MITF act)
Nc1cccc(C(=O)OCC(=O)c2ccccc2)c1	Wnt act 39.6 (no result: MLL AF4-AF9 inh, esBAF inh, FGF22 binding)
CC(C)NC(=O)N[C@@H]1CC[C@@H](CCNS(=O)(=O)c2ccc(F)cc2)O[C@@H]1CO	none (no result: MITF act, SMARCA2 act, Wnt act)
O=C(COc1ccc(Cl)cc1Cl)Nc1ccc(Cl)cn1	MITF act 96
